D1 ag: agonists of human D1 dopamine receptor; actives 1% (n = 360,000); AID 504660; activation, % at 2 µM; P21728; HEK293 T-REx D1 cells, calcium flux, agonist mode; in the data active = activation above about 30%; also: 0% is about no effect
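Inducible HEK293 T-REx D1 cells, force-coupled to calcium signalling, were plated at 4000 cells/well with tetracycline and held overnight at 30 C. After no-wash calcium dye loading, compound-evoked calcium rise over 180 s flagged agonists.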
D1 potentiator: potentiators of human D1 dopamine receptor | P21728 | HEK293 TREx D1 cells, calcium flux, dopamine EC20 potentiation | potentiation, % at 10 µM | actives 0.036% (n = 360,000) | AID 504651; in the data active = potentiation above about 30%; also: 0% is about no effect
DRD3 agonist: agonists of human D3 dopamine receptor | P35462 | D3R DiscoveRx beta-arrestin cells, luminescence, 90 min | max activation, % | actives 0.58% (n = 410,000) | AID 652048; in the data active = max activation above about 30%; also: 0% is about no effect
Target sequence (P35462 whole entry, looked up): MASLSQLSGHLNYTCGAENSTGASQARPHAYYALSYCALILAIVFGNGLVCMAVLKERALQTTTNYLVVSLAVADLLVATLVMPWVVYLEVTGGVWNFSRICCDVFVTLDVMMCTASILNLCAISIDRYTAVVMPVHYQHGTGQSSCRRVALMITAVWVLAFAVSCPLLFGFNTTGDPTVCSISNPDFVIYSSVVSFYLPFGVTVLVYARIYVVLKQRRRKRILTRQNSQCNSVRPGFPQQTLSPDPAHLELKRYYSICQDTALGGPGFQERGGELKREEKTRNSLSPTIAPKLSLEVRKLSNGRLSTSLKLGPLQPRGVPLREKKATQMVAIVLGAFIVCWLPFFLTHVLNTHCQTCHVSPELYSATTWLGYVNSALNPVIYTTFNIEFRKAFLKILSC
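Cells at 1500/well, incubated overnight, then treated with pinned compounds (dopamine as control) for 90 min at 37 degrees C. DiscoveRx reagent added for 30 - 60 minutes at room temperature; luminescence read.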
BCR signal inh: blocks chronic active B-cell receptor signaling; ABC-DLBCL IkBa-CBG/CBR reporter, luminescence ratio, 4 h; Potency, µM (top dose mostly 46.1 µM), for the others: top-dose activity change, negative = inhibition, hits mostly inhibitors; actives 0.05% (n = 340,000); AID 493014; active = well fitted inhibition curve with a large enough effect in the signal ratio, with a control signal flat, not every such curve was filed as active; inconclusive = small, poorly fitted or top-dose-only effect, or effect the other way, or a change in a side signal; the % refers to the signal ratio;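 also: potency is read from the fitted curve at half-maximal effect; plate controls were basal doxycycline-induced cells for no effect and cells given 10 µM MG132 for full effect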
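TMD8 ABC-DLBCL cells carrying doxycycline-inducible green luciferase fused to IkappaBalpha plus unfused red luciferase were exposed to compounds (up to 46 uM) for 4 hrs at 37C. Activity came from the overlap-corrected green/red luminescence ratio.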
D1 antag: human D1 dopamine receptor antagonism; HEK293 TREx D1 cells, calcium flux, dopamine EC80; hits give low values; activity change, negative = inhibition, % at 10 µM; actives 3.2% (n = 360,000); in the data active = activity change below about -30%; also: % is scaled to controls: 0 for no effect and ±100 for the full control effect
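Tetracycline-induced HEK293 Trex D1 cells, force-coupled to calcium, dye-loaded; compounds added and read 180 s, then EC80 dopamine added and calcium flux tracked kinetically another 180 s.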
D3 antag: D3 dopamine receptor (human) antagonism; max response, negative = inhibition, %; AID 652054; actives 2.5% (n = 360,000); D3R cells, DiscoveRx beta-arrestin luminescence, antagonist mode; hits give low values; P35462; in the data active = max response below about -50%; inconclusive = no clear call, values can overlap the other calls; also: % is scaled to controls: 0 for no effect and ±100 for the full control effect
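Cells plated overnight at 1500 cells/well, then exposed to library compounds with dopamine controls for 90 minutes at 37 degrees C. DiscoveRx reagent added for 30–60 minutes at room temperature; luminescence read, quantitative HTS format.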
Numbers without * were called inactive; ? = inconclusive; nt = not tested or not shown. Most compounds without a hit are left out; they make up all but 6% or so of the library.

SMILES	D1 ag	D1 potentiator	DRD3 agonist	BCR signal inh	D1 antag	D3 antag
CN(C)c1ccc(CNC(=O)C2(C)Cc3c(-c4cccc(C(F)(F)F)c4)ccnc3O2)cc1 (configuration not stated)	nt	nt	-12	nt	nt	-84*
CCCCN(CC)CCNC(=O)c1cc2c(=O)[nH]c3ccccc3c2s1	1	-3	-23	5%	-6	-54*
Fc1ccc(CNC(=S)Nc2ccc(Cl)cc2Cl)cc1	24	-12	1	14%	-38*	9
Cc1ccc(NC(=O)Cn2c(-c3cncs3)nc3ccccc32)c(Br)c1	0	6	1	nt	3	nt
CC(Oc1ccc(F)cc1)C(=O)Nc1cc(-c2ccc(F)c(F)c2)no1 (configuration not stated)	111*	-1	-1	nt	-41*	nt
O=C(c1cc(C(=O)c2ccco2)cc(C(=O)c2ccco2)c1)c1ccco1	-1	0	5	0%	8	9
Cn1c(C(=O)NCc2ccc(F)cc2)cc2c(=O)n(C)c3ccccc3c21	1	-2	0	nt	-5	nt
CCCN(CCC)S(=O)(=O)c1ccc(C(=O)Nc2nnc(CSC)o2)cc1	1	-5	2	8%	1	-99*
Cc1ccc(/C=C/C(=O)N2CCN(c3ccc(F)cc3)CC2)o1	2	4	7	-11%	-12	8
O=C1OCCN1CCN(CN1C(=O)CCC1=O)CN1C(=O)CCC1=O	0	1	-3	-2%	4	-57*
Cc1cc(/C=C(\C#N)C(N)=O)c(C)n1-c1ccc(N2CCOCC2)c([N+](=O)[O-])c1	12	-10	2	-6%	-32*	1
Cc1cc(NC(=S)N(CCN2CCCCC2)Cc2ccco2)ccc1Cl	1	-10	-30	?	-38*	-24
COc1cc(C(=O)NC(=S)NNC(=O)c2ccc3c(c2)OCO3)cc(OC)c1OC	4	8	30*	?	-21	11
COc1ccc(C)cc1NC(=O)c1nnn(Cc2cccc(Br)c2)c1N	6	-6	-9	nt	-8	nt
O=C(Nc1ccccc1)C1=C[C@@H](c2coc3ccccc3c2=O)C[C@@H](OCc2ccc(CO)cc2)O1	-3	-4	-8	-12%	-37*	0
COc1ccc(CNc2nc3c(-c4ccc(C)cc4)nnn3c3ccccc23)cc1	4	1	3	nt	-34*	nt
O=C(NCCCN1CCN(c2ccccc2F)CC1)C1CCCN(S(=O)(=O)c2cnc[nH]2)C1 (configuration not stated)	4	-9	6	0%	-53*	-71*
COc1cc(C(CC(=O)N2CCN(c3ccccc3)CC2)c2c(OC)cc(OC)c3ccc(=O)oc23)cc(OC)c1OC (configuration not stated)	1	-8	-14	?	-42*	-8
Cc1ccccc1CNC(=O)c1ccccc1N	1	-4	30*	?	-7	-8
CCc1ccc(S(=O)(=O)c2nnn3c2nc(NC(C)C)c2cc(Cl)ccc23)cc1	2	-4	0	nt	0	nt
Cc1ccc(NS(=O)(=O)c2cc(C(=O)N3CCOCC3)ccc2C)cc1	2	2	6	-1%	8	11
Cc1cc2c(cc1C)-n1c(-c3ccccc3)c3c(=O)n(C)c(=O)n(C)c3c1C(c1ccco1)N2 (configuration not stated)	3	-1	-11	nt	14	nt
FC(F)C(F)(F)Oc1cccc(Nc2nccn3c(-c4cccc5cccnc45)cnc23)c1	nt	nt	-7	nt	nt	-11
Cc1ccc(NC(=S)N(CCCN2CCCC(C)C2)Cc2ccco2)cc1C (configuration not stated)	6	-13	-23	?	-3	-92*
Cc1cccc(-n2c(=O)c3c4c(sc3n3cnnc23)CCCC4)c1	-2	-2	-10	nt	1	nt
SMILES	D1 ag	D1 potentiator	DRD3 agonist	BCR signal inh	D1 antag	D3 antag
COc1cccc(-c2nc(N3CCCCC3)c3ccccc3n2)c1O	nt	nt	11	nt	nt	40
CCOc1ccccc1NC(=O)C1=C(C)Nc2ncnn2C1c1ccco1 (configuration not stated)	3	-2	2	nt	9	nt
CCOCCCNC(=O)c1cc(Sc2cccc(Cl)c2)nc2ccccc12	7	-3	1	-1%	-60*	nt
COc1cc(O)c(C(CCN2CCCCC2)c2ccc(N(C)C)cc2)c(OC)c1 (configuration not stated)	10	0	-17	?	-34*	-10
O=C(C=P(c1ccccc1)(c1ccccc1)c1ccccc1)c1ccccc1-c1ccccc1C(=O)C=P(c1ccccc1)(c1ccccc1)c1ccccc1	nt	nt	-3	nt	nt	-89*
O=C(c1cc(-c2ccccc2O)on1)N1CCCCC1	-1	1	1	nt	0	nt
COc1ccc(NC(=O)C23CC4CC(C2)CC(c2ccccc2)(C4)C3)c(OC)c1	5	15	32*	13%	5	5
O=C(CSCc1ccccc1Cl)N1CCN(c2ccc(Cl)cc2)CC1	-4	-1	1	4%	-13	nt
COc1ccc(CNC(=S)NNC(=O)c2cc3ccccc3o2)cc1	0	-6	1	-10%	3	2
Cc1cc(C)nc(Nc2ncc(O)n2-c2ccc(Br)cc2)n1	10	-7	-3	-1%	-48*	-20
Cc1ccc(Cn2c(CNC(=O)c3ccccc3Br)nc3cccnc32)cc1	1	0	3	nt	-2	nt
Cc1ccc(OCCCc2c(C)n[nH]c2C)cc1	4	-5	20	?	-19	4
C=CCOc1cccc(C2C(C(=O)c3ccc(C)o3)=C(O)C(=O)N2CCN(C)C)c1 (configuration not stated)	1	3	-7	-3%	-5	-64*
O=C(NC1CCCCC1)C1CCCN(S(=O)(=O)c2cccc3cccnc23)C1 (configuration not stated)	0	-10	-3	3%	-30*	-21
O=C1C(c2ccc(F)cc2)N(CCc2ccc(Cl)cc2)C(=O)CN1C1CCCCCC1 (configuration not stated)	6	1	-8	5%	-18	nt
COC(=O)C1=C(c2ccccc2)c2ccccc2S(=O)(=O)N1CC(=O)Nc1ccccc1Cl	2	3	0	nt	7	nt
Cn1c(Cc2ccccc2)nnc1SCC(=O)NC1CCCCC1	0	-1	-2	6%	15	-23
O=C1Nc2ccc([N+](=O)[O-])cc2OC1CCN1CCOCC1 (configuration not stated)	1	-2	11	3%	1	38

Compound activity as filed in PubChem.
